From PMC5540273 (PLoS ONE, 2017)

Tested on: BRSK2
Details: concentration: 1 μM,replicates: in singlicate; n = 1
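Also: KINOMEscan kinase panel screen.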

Compound | %Inh [%]
CS(=O)c1ccc(-c2coc3ccc(-c4n[nH]c(=O)o4)cc23)cc1 (stereo not shown) | 2
O=C(Nc1cccc(Oc2ccc3nccn3n2)c1)Nc1cccc(C(F)(F)F)c1 | 13
CCNCC(Cc1ccccc1)NC(=O)c1cc(Br)c(-c2ccnc3[nH]ccc23)s1.Cl.Cl (stereo not shown) [GSK1383280] | 0
COC(=O)Nc1nc2cc(Oc3ccc(NC(=O)Nc4cc(C(F)(F)F)ccc4Cl)cc3)ccc2[nH]1.Cl [GW697465] | 0
COc1cc2nccc(Nc3ccc(Oc4ccccc4)cc3)c2cc1OC.Cl [GI261656] | 0
Cc1ccc2c(-c3ccnc(Nc4ccc(C(F)(F)F)cc4)n3)cnn2n1 [GW819776] | 14
O=C(Nc1ccccc1)c1cccc(Oc2ccc3nccn3n2)c1 | 0
C[C@@H](Oc1cc(-n2cnc3cc(-c4ccncc4)ccc32)sc1C(N)=O)c1ccccc1Cl [GSK479719] | 79
CS(=O)(=O)Nc1ccc(-c2ccnc3[nH]ccc23)cc1 [GSK993273] | 0
NC(=O)c1ccc(-c2cc3ncnc(SCC(=O)O)c3s2)cc1 | 0
CN(c1ccc2c(c1)nc(NCc1ccc(F)cc1)n2C)c1ccnc(Nc2ccc(CS(C)(=O)=O)cc2)n1.Cl [GW813244] | 0
Cn1ccc2ncnc(Oc3ccc(NC(=O)Nc4cccc(C(F)(F)F)c4)c(F)c3)c21 | 2
CCOC(=O)N1CCC(n2cnc(-c3ccc(F)cc3)c2-c2ccnc(N)n2)CC1 [SB-219952] | 19
Cc1cccc2c(-c3ccncc3)c(-c3ccc(F)cc3)nn12.Cl [GW461487] | 0
N#Cc1cccc(C(=O)NC2CCN(c3ccnc(Nc4ccc(F)cc4)n3)C2)c1 (stereo not shown) [GSK1379708] | 0
Cc1n[nH]c2cc(Nc3ccnc(Nc4cccc(CN5CCOCC5)c4)n3)ccc12 [GW682569] | 0
Cn1cc(-c2cccc3c(N)c(C(N)=O)nnc23)cn1 | 18
Nc1nccc(-c2ccc3c(N)n[nH]c3c2)n1 [GSK1034945] | 15
C[C@@H]1CNc2c(sc3ccc4nc(-c5ccc(O)cc5)ccc4c23)C(=O)N1 | 72

Compound | %Inh [%]
COc1cccc(C2=C(Nc3cccc(Cl)c3)C(=O)NC2=O)c1 [SB-341556] | 2
CCn1c(-c2nonc2N)nc2cncc(Br)c21 [SB-738004] | 0
COc1cc2c(Nc3ccc(NC(=O)c4ccccc4)cc3)ncnc2cc1OCCCN1CCOCC1 [GSK301329] | 0
O=C1NCCc2[nH]c(-c3ccncc3)cc21 | 6
Cc1ccc(Nc2ccnc(Nc3ccc4c(c3)CS(=O)(=O)C4)n2)cc1O.Cl [GW579362] | 3
O=C(Nc1n[nH]c2cc(-c3ccco3)ccc12)C1CC1 [SB-737447] | 46
CN(c1cccc(CNc2nc(Nc3ccc4c(c3)CC(=O)N4)ncc2C(F)(F)F)c1)S(C)(=O)=O | 0
Cc1ccc(C(=O)Nc2ccc(Oc3ccc4nc(NC(=O)C5CC5)cn4c3)c(F)c2)c(=O)n1-c1ccccc1 | 0
COC(=O)c1cccc(NC(=O)NC2CCN(c3ccnc(NCc4ccc(F)cc4)n3)CC2)c1 [GSK1379860] | 0
Cl.c1ccc(Oc2ccc(Nc3ccnc4cc(-c5ccc(CN6CCNCC6)o5)ccc34)cc2)nc1 [GW567142] | 0
O=C(NCC1CC1)c1ccc(-c2cc(C(=O)NC3CC3)ccc2F)cc1 [GW810445] | 0
C[C@@H](Oc1cc(-n2cnc3cc(-c4cnn(C)c4)ccc32)sc1C(N)=O)c1ccccc1Cl [GSK580432] | 93.3
CC(C)c1nc(-c2cccc(NS(=O)(=O)c3ccccc3)c2)c(-c2ccnc(Nc3ccc4c(c3)CN(C)CC4)n2)s1 [GSK1649598] | 46
C[C@@H](Oc1cc(-n2cnc3ccc(-c4ccncc4)cc32)sc1C(N)=O)c1ccccc1Cl [GSK483724] | 20
CCn1c(-c2nonc2N)nc2cncc(CNC3CCNCC3)c21.Cl [SB-747651] | 0
CC(C)S(=O)(=O)N1CCN(Cc2ccc3c(c2)nc(NC(=O)c2ccsc2)n3C[C@H](O)c2ccccc2)CC1 [GW635815] | 0
COc1cc(Nc2nccc(N3CCC(NC(=O)c4cccc(C#N)c4)C3)n2)cc(OC)c1OC (stereo not shown) [GSK1379751] | 100
Cc1ccc(CC(=O)N2CCc3cc(-c4cn(C)c5ncnc(N)c45)ccc32)cc1 [GSK2634758] | 0
